PubChem BioAssay

Assay: E. coli acrAB mutant growth effects, primary screen, E. coli filamentation inducers, strain DRC39, OD650, 24 h (AID 1178);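 note: growth measured as culture turbidity by optical density at 650 nm; test concentration not given here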
Settings: higher = more signal, called active from +8 up or from −8 down

z-score, inactive:
CCOC(=O)C1=CC[C@@H](c2ccc(OC)cc2)N(S(=O)(=O)c2ccc(C)cc2)[C@H]1CC 0.608
CC1CC/C=C\[C@H]2OC34C=CCN(C(C)(C)C)C(=O)[C@H]3N(CCCO)C(=O)[C@@H]4C2C(=O)O1 (stereo partly specified) -0.282
C=C(C)[C@@H]1CC=C(C(O)C2C=CC3C(=O)N(c4ccccc4)C(=O)C3N2Nc2ccc([N+](=O)[O-])cc2)CC1 (stereo partly specified) -1.17
C=CCOC(=O)[C@@H]1[C@H]2C(=O)O[C@H](c3ccccc3)[C@H](c3ccccc3)N2[C@H](c2ccc(OCCOC(=O)[C@H]3C[C@H]4C(=O)NCC(=O)N4[C@H]3c3cccc(OCCO)c3)cc2)[C@@]12C(=O)Nc1ccc(I)cc12 0.0109
COC(=O)[C@H](Cc1ccccc1)N1CC2=CCCC=C[C@@H]2[C@H]1[C@H](O)Cc1ccccc1 -0.337
CC(=O)OCC1C2CC[C@H]3C(OCc4ccc(F)cc4C(F)(F)F)OC[C@]4(C)[C@H]3C2=C(CN4C(=O)OC(C)(C)C)[C@H](C)C1COC(C)=O (stereo partly specified) -1.47
CC(=O)c1ccc(C(O)C2C=CC3C(=O)N(c4ccccc4)C(=O)C3N2Nc2ccc(C(C)C)cc2)cc1 (stereo unspecified) 0.481
CC(C)NC(=O)[C@@]1(C)c2ccccc2C(=O)N(Cc2ccccc2)[C@H]1c1ccc(CO)cc1 0.4
CCCCC(O)C1C=CC2C(=O)N(c3ccccc3)C(=O)C2N1Nc1ccc([N+](=O)[O-])cc1 (stereo unspecified) 0.356
Cc1ccc(S[C@]2(C(=O)NC3CC3)CC(=O)N(C(C)C)[C@@H]2c2ccc(CO)cc2I)cc1 0.741
COCCOC(=O)N1C(=O)[C@@]2(c3cc(C#CCC(C(=O)OC)C(=O)OC)ccc31)[C@H](C(=O)Nc1nc3ccccc3s1)[C@H]1C(=O)O[C@H](c3ccccc3)[C@H](c3ccccc3)N1[C@@H]2c1ccc(OCCO)cc1 -0.0125
COC(=O)C1=CC(CCCO)=CC(c2cccs2)N(Cc2cc3c(cc2Br)OCO3)C=C1C(=O)OC (stereo unspecified) 0.404
CN1C(=O)C2C(C1=O)C1C=C(c3ccc(CO)cc3)C2C(C2CC2)N1C (stereo unspecified) -0.453
COCCCNC(=O)[C@@H]1c2ccccc2C(=O)N(Cc2ccc(OC(F)(F)F)cc2)[C@H]1c1ccc(CO)cc1 0.454
COCCCNC(=O)[C@@]1(CCC(=O)OC(C)(C)C)COC(c2ccc(OCCCO)cc2)=N1 0.391
O=C(O)[C@H](Cc1ccccc1)n1cc(C2(O)CCCCC2)nn1 -0.128
CN(C)CCCC[C@@H]1NC(=O)[C@@H]2C[C@H](C(=O)NCCCCCCNC(=O)CS)[C@H](c3ccc(O)cc3)N2C1=O -0.19
COC(=O)[C@@]1(Cc2ccc(OC)cc2)[C@H]2c3cc(C(=O)N4CCCC4)n(CCn4cc([N+](=O)[O-])nc4C)c3C[C@H]2CN1C(=O)c1ccccc1 -0.784
[N-]=[N+]=NCc1ccccc1[C@@H]1OC(c2ccc(OCCCO)cc2)=N[C@]1(Cc1ccccc1N=[N+]=[N-])C(=O)O 2.32
C=CCOC(=O)[C@H]1[C@@H]2C(=O)O[C@@H](c3ccccc3)[C@@H](c3ccccc3)N2[C@@H](c2ccc(OCCOC(=O)[C@H]3C[C@H]4C(=O)N[C@@H](CC(C)C)C(=O)N4[C@H]3c3ccc(O)cc3)cc2)[C@]12C(=O)Nc1ccccc12 0.376
COc1ccc([Si](C)(C)[C@H]2[C@H](CC(=O)N3Cc4ccccc4C[C@H]3CO)O[C@@]3(C(=O)N(c4ccccc4)c4ccccc43)[C@@H]2C)cc1 0.346
N#Cc1ccc(-c2cccc(=O)o2)cc1 -1.1
COCCOC(=O)N1C(=O)[C@@]2(c3ccccc31)[C@H](C(=O)N1CCN(c3ncccn3)CC1)[C@H]1C(=O)O[C@H](c3ccccc3)[C@H](c3ccccc3)N1[C@@H]2c1ccccc1OCCO 0.858
NC(=O)NCC#Cc1ccc2c(c1)[C@]1(C(=O)N2)[C@H](c2ccc(OCCO)cc2)N2[C@H](c3ccccc3)[C@H](c3ccccc3)OC(=O)[C@H]2[C@@H]1C(=O)O 0.427
COC(=O)[C@@]1(Cc2ccc(OC)cc2)[C@H]2c3cc(C(=O)N(C)C)[nH]c3C[C@H]2CN1C(=O)c1ccccc1 -0.151

Assay: E. coli acrAB mutant growth effects, primary screen, E. coli filamentation inducers, strain DRC39, OD650, 48 h (AID 1179);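 note: screen aims at cell division blockers that make cells filament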
Settings: E. coli DRC39 delta-acrAB growth, higher = more signal, called active from +8 up or from −8 down

z-score, inactive:
COc1cc(OC)c(C(O)C2C=CC3C(=O)N(c4ccccc4)C(=O)C3N2Nc2ccc(C(C)C)cc2)cc1Br (stereo unspecified) 0.48
CC(C)c1nc2cc(Br)ccc2c(=O)o1 1.24
CN1C(=O)[C@@H]2[C@@H](CC(COc3ccccc3)=C3[C@@H](CCc4ccccc4)OB(O)C[C@@H]32)C1=O -0.0443
O=C(NCCN1CCOCC1)[C@@H]1c2ccccc2C(=O)N(Cc2ccc(OC(F)(F)F)cc2)[C@H]1c1ccc(CO)cc1 -0.322
CN(C)c1ccc(C(O)C2C=CC3C(=O)N(Cc4ccccc4)C(=O)C3N2n2cnnc2)cc1 (stereo unspecified) 0.694
CC(C)C(O)C1C=CC2C(=O)NC(=O)C2N1Nc1ccccn1 (stereo unspecified) 0.125
COc1ccc([Si](C)(C)[C@@H]2[C@@H](CC(=O)N3Cc4ccccc4C[C@H]3CO)O[C@]3(C(=O)N(Cc4ccc(N5CCOC5=O)cc4)c4ccccc43)[C@H]2C)cc1 0.465
COCCOC(=O)N1C(=O)[C@@]2(c3cc(C#CCC(C(=O)OC)C(=O)OC)ccc31)[C@H](C(=O)Nc1nc3ccccc3s1)[C@H]1C(=O)O[C@H](c3ccccc3)[C@H](c3ccccc3)N1[C@@H]2c1ccc(O)cc1 -0.186
COc1cc(CO)cc(I)c1O[C@H]1C=C(C(=O)NCCO)C[C@@H](NC2CCCCCC2)[C@@H]1O 0.12
O=C(NC1CC1)[C@@H]1c2ccccc2C(=O)N(Cc2ccc(OC(F)(F)F)cc2)[C@H]1c1ccc(CO)cc1 1.11
CCOC(=O)C1=CC[C@@H](c2ccc(OC)cc2)N(S(=O)(=O)c2ccc(C)cc2)[C@H]1CC 1.87
CC1CC/C=C\[C@H]2OC34C=CCN(C(C)(C)C)C(=O)[C@H]3N(CCCO)C(=O)[C@@H]4C2C(=O)O1 (stereo partly specified) -0.52
C=C(C)[C@@H]1CC=C(C(O)C2C=CC3C(=O)N(c4ccccc4)C(=O)C3N2Nc2ccc([N+](=O)[O-])cc2)CC1 (stereo partly specified) -1.37
C=CCOC(=O)[C@@H]1[C@H]2C(=O)O[C@H](c3ccccc3)[C@H](c3ccccc3)N2[C@H](c2ccc(OCCOC(=O)[C@H]3C[C@H]4C(=O)NCC(=O)N4[C@H]3c3cccc(OCCO)c3)cc2)[C@@]12C(=O)Nc1ccc(I)cc12 0.312
COC(=O)[C@H](Cc1ccccc1)N1CC2=CCCC=C[C@@H]2[C@H]1[C@H](O)Cc1ccccc1 -0.27
CC(=O)OCC1C2CC[C@H]3C(OCc4ccc(F)cc4C(F)(F)F)OC[C@]4(C)[C@H]3C2=C(CN4C(=O)OC(C)(C)C)[C@H](C)C1COC(C)=O (stereo partly specified) -0.748
CC(=O)c1ccc(C(O)C2C=CC3C(=O)N(c4ccccc4)C(=O)C3N2Nc2ccc(C(C)C)cc2)cc1 (stereo unspecified) 0.463
CC(C)NC(=O)[C@@]1(C)c2ccccc2C(=O)N(Cc2ccccc2)[C@H]1c1ccc(CO)cc1 0.988
CCCCC(O)C1C=CC2C(=O)N(c3ccccc3)C(=O)C2N1Nc1ccc([N+](=O)[O-])cc1 (stereo unspecified) 0.282
Cc1ccc(S[C@]2(C(=O)NC3CC3)CC(=O)N(C(C)C)[C@@H]2c2ccc(CO)cc2I)cc1 0.617
COCCOC(=O)N1C(=O)[C@@]2(c3cc(C#CCC(C(=O)OC)C(=O)OC)ccc31)[C@H](C(=O)Nc1nc3ccccc3s1)[C@H]1C(=O)O[C@H](c3ccccc3)[C@H](c3ccccc3)N1[C@@H]2c1ccc(OCCO)cc1 0.972
COC(=O)C1=CC(CCCO)=CC(c2cccs2)N(Cc2cc3c(cc2Br)OCO3)C=C1C(=O)OC (stereo unspecified) -0.372
CN1C(=O)C2C(C1=O)C1C=C(c3ccc(CO)cc3)C2C(C2CC2)N1C (stereo unspecified) -0.335
COCCCNC(=O)[C@@H]1c2ccccc2C(=O)N(Cc2ccc(OC(F)(F)F)cc2)[C@H]1c1ccc(CO)cc1 -0.34
COCCCNC(=O)[C@@]1(CCC(=O)OC(C)(C)C)COC(c2ccc(OCCCO)cc2)=N1 0.624
O=C(O)[C@H](Cc1ccccc1)n1cc(C2(O)CCCCC2)nn1 -0.477
CN(C)CCCC[C@@H]1NC(=O)[C@@H]2C[C@H](C(=O)NCCCCCCNC(=O)CS)[C@H](c3ccc(O)cc3)N2C1=O -0.551
COC(=O)[C@@]1(Cc2ccc(OC)cc2)[C@H]2c3cc(C(=O)N4CCCC4)n(CCn4cc([N+](=O)[O-])nc4C)c3C[C@H]2CN1C(=O)c1ccccc1 -0.552
[N-]=[N+]=NCc1ccccc1[C@@H]1OC(c2ccc(OCCCO)cc2)=N[C@]1(Cc1ccccc1N=[N+]=[N-])C(=O)O 0.499
C=CCOC(=O)[C@H]1[C@@H]2C(=O)O[C@@H](c3ccccc3)[C@@H](c3ccccc3)N2[C@@H](c2ccc(OCCOC(=O)[C@H]3C[C@H]4C(=O)N[C@@H](CC(C)C)C(=O)N4[C@H]3c3ccc(O)cc3)cc2)[C@]12C(=O)Nc1ccccc12 1.02
COc1ccc([Si](C)(C)[C@H]2[C@H](CC(=O)N3Cc4ccccc4C[C@H]3CO)O[C@@]3(C(=O)N(c4ccccc4)c4ccccc43)[C@@H]2C)cc1 -0.288
